Consider 33 compounds from PubChem BioAssay (Tox21).

The target of experiment [1] is Cytochrome P450 2C19 (Homo sapiens) (UniProt P33261). Put plainly: Cytochrome P450 Family 2 Subfamily C Member 19 (CYP2C19) small molecule antagonists: luciferase reporter qHTS assay (AID 1671197). Also: nearly all actives have a fitted effect of over 65% in size. As to activity change, negative = inhibition: series mostly up to about 120 µM. In a few lines:
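Inhibition of CYP2C19 was scored from loss of luminescence in a P450-Glo proluciferin substrate assay, NADPH-started and run 1 h at 37C, with ketoconazole as positive control.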
Background: A reporter such as luciferase makes a cellular process visible.

The target of experiment [2] is Cytochrome P450 2C9 (Homo sapiens) (UniProt P11712). Put plainly: Cytochrome P450 Family 2 Subfamily C Member 9 (CYP2C9) small molecule antagonists: luciferase reporter qHTS assay (AID 1671198). Also: nearly all actives have a fitted effect of over 50% in size. As to activity change, negative = inhibition: series mostly up to about 120 µM. The method, boiled down:
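Enzyme-substrate mix preincubated with compound 10 min at room temperature; reaction started with NADPH regeneration solution, 1 h 37C. Luminescent luciferin product read after 20 min detection reagent.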

Experiment [3] addresses Voltage-gated inwardly rectifying potassium channel KCNH2 (Homo sapiens) (UniProt Q12809). The experiment can be described thus: Human Ether-a-go-go-Related Gene (hERG) channel small molecule antagonists: fluorescence cell-based qHTS assay (AID 1671200). Also: nearly all actives have a fitted effect of over 50% in size.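 As to activity change, negative = inhibition: hERG-expressing U2OS cells given a thallium stimulus after FluxOR II dye loading; series mostly up to about 77 µM.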 In a few lines:
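In this thallium-flux screen, overnight-cultured U2OS cells bearing the channel are dye-loaded in darkness for an hour, rested 10 min at room temperature, and then monitored kinetically at 480/540 nm for two minutes post-stimulus.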
On the technique in general: The hERG channel carries a current that helps repolarise heart muscle cells.

Experiment [4] concerns the target Cytochrome P450 3A4 (Homo sapiens) (UniProt P08684). The experiment can be described thus: Cytochrome P450 Family 3 Subfamily A Member 4 (CYP3A4) small molecule antagonists: luciferase reporter qHTS assay (AID 1671201). Also: nearly all actives have a fitted effect of over 50% in size. As to activity change, negative = inhibition: series mostly up to about 120 µM. In a few lines: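 CYP3A4 activity was followed with a P450-Glo proluciferin substrate. Test compounds in DMSO were preincubated 10 min; NADPH regeneration then ran 1 h, and light output was read 20 min after detection reagent.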

Experiment [5] concerns the target Cytochrome P450 1A2 (Homo sapiens) (UniProt P05177). Put plainly: Cytochrome P450 Family 1 Subfamily A Member 2 (CYP1A2) small molecule antagonists: luciferase reporter qHTS assay (AID 1671199). Also: nearly all actives have a fitted effect of over 50% in size. As to activity change, negative = inhibition: series mostly up to about 120 µM. The method, boiled down: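 Signal from luciferin formed by CYP1A2 from a proluciferin substrate is read as luminescence, expressed in relative luminescence units. Compounds sit with enzyme 10 min, NADPH-driven reaction runs 1 h, all at room temperature.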

“And” between values parts separate entries of the source, which are not always exact repeats. Equal entries are not always repeated. Inconclusive results are not listed. Unmarked numbers belong to inactive results. The source made the active and inactive calls. Calls follow the shape of the dose curve; as a rule, active = well fitted curve in the direction sought with a large enough effect in the repeat runs; inconclusive = weak or mixed curves; inactive = no such curve, though single readings can be large; an effect the other way counts as inactive or inconclusive.
% is scaled to controls: 0 for no effect and ±100 for the full control effect; potency is read from the fitted curve at half-maximal effect.

Cytochrome P450 2C19 (Homo sapiens), sequence (P33261 whole entry, looked up): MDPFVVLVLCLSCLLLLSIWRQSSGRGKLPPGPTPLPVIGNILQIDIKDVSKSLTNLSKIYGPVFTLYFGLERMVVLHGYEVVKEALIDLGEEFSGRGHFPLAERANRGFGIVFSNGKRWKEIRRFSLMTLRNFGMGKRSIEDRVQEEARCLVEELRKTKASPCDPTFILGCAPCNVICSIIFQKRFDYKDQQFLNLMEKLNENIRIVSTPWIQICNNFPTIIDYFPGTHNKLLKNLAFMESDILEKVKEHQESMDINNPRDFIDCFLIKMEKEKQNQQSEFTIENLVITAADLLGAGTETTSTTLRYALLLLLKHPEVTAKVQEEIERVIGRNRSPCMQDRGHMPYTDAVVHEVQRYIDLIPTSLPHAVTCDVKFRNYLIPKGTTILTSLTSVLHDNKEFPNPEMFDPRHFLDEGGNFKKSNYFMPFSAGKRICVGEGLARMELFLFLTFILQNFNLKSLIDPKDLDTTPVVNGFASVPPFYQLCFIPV
Cytochrome P450 2C9 (Homo sapiens), sequence (P11712 whole entry, looked up): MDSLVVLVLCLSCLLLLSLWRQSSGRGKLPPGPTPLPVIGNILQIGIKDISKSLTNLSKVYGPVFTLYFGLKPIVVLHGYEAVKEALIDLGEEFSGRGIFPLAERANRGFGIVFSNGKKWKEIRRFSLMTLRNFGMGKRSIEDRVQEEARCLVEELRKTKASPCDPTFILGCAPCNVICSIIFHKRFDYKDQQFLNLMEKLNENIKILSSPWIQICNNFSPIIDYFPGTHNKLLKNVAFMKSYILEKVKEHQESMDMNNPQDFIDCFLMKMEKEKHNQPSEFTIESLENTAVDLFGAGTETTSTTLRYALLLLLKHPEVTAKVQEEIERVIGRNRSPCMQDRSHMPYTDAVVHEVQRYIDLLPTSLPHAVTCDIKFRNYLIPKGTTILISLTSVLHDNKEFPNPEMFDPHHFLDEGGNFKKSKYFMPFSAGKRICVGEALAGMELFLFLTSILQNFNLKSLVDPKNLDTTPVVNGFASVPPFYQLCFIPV
Cytochrome P450 3A4 (Homo sapiens), sequence (P08684 whole entry, looked up): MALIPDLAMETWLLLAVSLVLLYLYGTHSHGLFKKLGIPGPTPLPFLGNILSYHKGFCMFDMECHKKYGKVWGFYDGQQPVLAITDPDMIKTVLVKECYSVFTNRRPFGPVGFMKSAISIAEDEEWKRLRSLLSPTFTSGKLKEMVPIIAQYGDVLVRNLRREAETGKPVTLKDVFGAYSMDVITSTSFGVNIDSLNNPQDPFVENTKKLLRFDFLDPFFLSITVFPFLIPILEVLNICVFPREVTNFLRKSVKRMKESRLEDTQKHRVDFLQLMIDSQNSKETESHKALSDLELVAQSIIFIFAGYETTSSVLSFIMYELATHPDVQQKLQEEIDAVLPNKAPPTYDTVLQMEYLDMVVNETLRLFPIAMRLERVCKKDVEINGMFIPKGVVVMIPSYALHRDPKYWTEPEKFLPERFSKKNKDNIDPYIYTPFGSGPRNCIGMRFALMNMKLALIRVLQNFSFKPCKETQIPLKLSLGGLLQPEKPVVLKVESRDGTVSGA
Cytochrome P450 1A2 (Homo sapiens), sequence (P05177 whole entry, looked up): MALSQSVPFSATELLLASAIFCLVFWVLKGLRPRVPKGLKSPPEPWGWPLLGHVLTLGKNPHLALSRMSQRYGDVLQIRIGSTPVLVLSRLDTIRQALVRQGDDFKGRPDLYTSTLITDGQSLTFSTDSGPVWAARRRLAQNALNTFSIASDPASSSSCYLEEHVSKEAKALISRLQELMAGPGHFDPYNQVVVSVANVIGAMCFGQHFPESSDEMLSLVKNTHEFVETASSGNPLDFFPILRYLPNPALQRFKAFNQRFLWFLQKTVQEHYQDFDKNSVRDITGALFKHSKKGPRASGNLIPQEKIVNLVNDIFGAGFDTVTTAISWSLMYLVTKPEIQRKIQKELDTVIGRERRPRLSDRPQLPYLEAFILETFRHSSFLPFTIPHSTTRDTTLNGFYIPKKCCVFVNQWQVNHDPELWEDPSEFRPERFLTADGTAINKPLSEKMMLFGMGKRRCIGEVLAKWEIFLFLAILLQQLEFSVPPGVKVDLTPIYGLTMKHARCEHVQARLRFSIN
Voltage-gated inwardly rectifying potassium channel KCNH2 (Homo sapiens), sequence (Q12809 whole entry, looked up): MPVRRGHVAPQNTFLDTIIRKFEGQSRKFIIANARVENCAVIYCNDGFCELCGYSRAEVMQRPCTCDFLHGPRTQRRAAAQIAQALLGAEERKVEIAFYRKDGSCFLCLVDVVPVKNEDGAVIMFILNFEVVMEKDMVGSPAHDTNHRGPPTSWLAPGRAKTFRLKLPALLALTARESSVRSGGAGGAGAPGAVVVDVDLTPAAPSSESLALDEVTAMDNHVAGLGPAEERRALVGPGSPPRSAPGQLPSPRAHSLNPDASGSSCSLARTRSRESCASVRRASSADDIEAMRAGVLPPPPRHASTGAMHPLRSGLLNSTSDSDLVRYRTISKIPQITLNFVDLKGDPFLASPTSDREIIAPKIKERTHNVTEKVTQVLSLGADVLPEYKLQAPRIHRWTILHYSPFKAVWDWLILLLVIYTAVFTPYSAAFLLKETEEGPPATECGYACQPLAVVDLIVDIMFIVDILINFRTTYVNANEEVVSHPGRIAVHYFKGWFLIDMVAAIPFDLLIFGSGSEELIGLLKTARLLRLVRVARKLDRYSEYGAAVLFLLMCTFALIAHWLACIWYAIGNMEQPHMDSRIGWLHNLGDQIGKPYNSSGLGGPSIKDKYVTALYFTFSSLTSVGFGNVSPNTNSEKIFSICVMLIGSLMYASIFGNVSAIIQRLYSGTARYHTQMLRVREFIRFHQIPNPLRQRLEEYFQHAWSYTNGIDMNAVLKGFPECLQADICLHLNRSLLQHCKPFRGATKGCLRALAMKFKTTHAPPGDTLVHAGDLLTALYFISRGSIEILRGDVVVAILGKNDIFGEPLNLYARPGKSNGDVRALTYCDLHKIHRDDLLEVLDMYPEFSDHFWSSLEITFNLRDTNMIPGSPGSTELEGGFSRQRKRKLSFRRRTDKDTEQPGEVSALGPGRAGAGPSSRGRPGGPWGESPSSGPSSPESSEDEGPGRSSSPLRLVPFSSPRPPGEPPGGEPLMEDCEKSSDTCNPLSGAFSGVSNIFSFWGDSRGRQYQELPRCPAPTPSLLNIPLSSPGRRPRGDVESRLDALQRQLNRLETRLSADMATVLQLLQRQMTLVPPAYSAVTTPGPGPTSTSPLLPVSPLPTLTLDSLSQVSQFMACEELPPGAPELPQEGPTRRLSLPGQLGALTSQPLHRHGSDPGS

On to `N=C1N=C(N)c2ccccc21`, for which the Potency result in experiment [1], in experiment [2], in experiment [3] and in experiment [4] was “inactive” in each case.

`CCC(N)(CO)CO`: the Potency entry in experiment [1], in experiment [2], in experiment [3] and in experiment [4] was “inactive” in each case.

For the compound `Cc1cccc(S(=O)(=O)O)c1C`, the Potency entry in experiment [1], in experiment [5] and in experiment [3] was “inactive” in each case.

For the compound `Nc1cc(C(F)(F)F)ccc1S`, the Potency was 2.19 µM (active) in experiment [1] and 12.3 µM (active) in experiment [5]. Besides, the Potency entry in experiment [3] was “inactive”.

In the case of `Nc1ccc2cc(S(=O)(=O)O)cc(O)c2c1N=Nc1ccccc1C(F)(F)F`, the Potency in experiment [1] is 79.6 µM (active); in experiment [5] it was 39.9 µM (active). Moreover, in experiment [3], the Potency result is “inactive”.

Consider `O=c1[nH]cnc2nc[nH]c12`, for which the Potency entry in experiment [1], in experiment [2], in experiment [3] and in experiment [4] was “inactive” each time.

`O=C(OC[C@H]1O[C@@H](OC(=O)c2cc(O)c(O)c(OC(=O)c3cc(O)c(O)c(O)c3)c2)[C@H](OC(=O)c2cc(O)c(O)c(OC(=O)c3cc(O)c(O)c(O)c3)c2)[C@@H](OC(=O)c2cc(O)c(O)c(OC(=O)c3cc(O)c(O)c(O)c3)c2)[C@@H]1OC(=O)c1cc(O)c(O)c(OC(=O)c2cc(O)c(O)c(O)c2)c1)c1cc(O)c(O)c(OC(=O)c2cc(O)c(O)c(O)c2)c1`: the Potency entry in experiment [1] is “inactive”. Also, the Potency in experiment [2] was 21.5 µM (active). Moreover, the activity change, negative = inhibition in experiment [3] was 1.88% [at 15.8 µM]; in experiment [4], -11% [at 23.6 µM].

On to `O=c1c(-c2ccccc2)c1-c1ccccc1`, for which the Potency in experiment [1] is 7.76 µM (active); in experiment [5], 1.15 µM (active). Besides, the Potency result in experiment [3] was “inactive”.

For `Cc1cccc(CN2CCN(C(c3ccccc3)c3ccc(Cl)cc3)CC2)c1` (stereo not drawn), the Potency in experiment [1] was 8.71 µM (active); in experiment [3], 2.39 µM (active). In addition, in experiment [5], the Potency result is “inactive”.

In the case of `N=C1N=C(N)c2cc3ccccc3cc21`, the Potency in experiment [1] was 79.6 µM (active); in experiment [5], 1.78 µM (active).

`Oc1cccc2cc3cccc(O)c3c(O)c12`: the Potency in experiment [1] was 35.7 µM (active). Besides, the Potency entry in experiment [2], in experiment [3] and in experiment [4] was “inactive” each time.

Consider `O=C(NOCC1CC1)c1ccc(F)c(F)c1Nc1ccc(I)cc1Cl`, for which the Potency was 0.246 µM (active) in experiment [1] and 15.5 µM (active) in experiment [5]. Besides, in experiment [3], the Potency result was “inactive”.

Consider `CCCCCCCCCCCCCCCCCC[N+](C)(C)C`, for which the Potency in experiment [1] was 89.6 µM (active); in experiment [2], 63.5 µM (active); in experiment [4] it was 71.2 µM (active).

With `CCN(C(=O)N(CC)c1ccccc1)c1ccccc1`, in experiment [1], the Potency is 7.96 µM (active). Further, the Potency result in experiment [5] and in experiment [3] was “inactive” throughout.

Turning to `CNC(=O)c1ccccc1`, the Potency result in experiment [1], in experiment [2], in experiment [3] and in experiment [4] was “inactive” in each case.

Regarding `O=[N+]([O-])c1cc(Cl)c(Cl)c(Cl)c1Cl`, the Potency was 39.8 µM (active) in experiment [1] and 2.24 µM (active) in experiment [5]. Besides, the Potency entry in experiment [3] and in experiment [4] was “inactive” throughout.

Turning to `CNCc1cc(F)ccc1Oc1ccc(Cl)c(Cl)c1`, the values for the Potency in experiment [1] and in experiment [5] were 2.52 µM (active) and 1 µM (active), respectively.

Consider `Oc1ccc2c(c1)-c1ccccc1C2`, for which the Potency in experiment [1] is 39.9 µM (active); in experiment [5], 5.03 µM (active). In addition, in experiment [3], the Potency entry was “inactive”.

Regarding `CCN(CC)CCCC(C)Nc1c2ccc(Cl)cc2nc2ccc(OC)cc12` (stereo not drawn), the Potency entry in experiment [1], in experiment [2], in experiment [3] and in experiment [4] was “inactive” each time.

For the compound `CCCCCCCCOC(=O)c1ccc(O)cc1`, the Potency in experiment [1] is 22.4 µM (active) and 10 µM (active); in experiment [5], 19.9 µM (active) and 12.6 µM (active). Besides, the Potency entry in experiment [3] is “inactive”.

For the compound `CCCCCCCCCCCCCCCC(=O)OC[C@H](O)[C@H]1OC(=O)C(O)=C1O`, in experiment [1], the Potency was 79.6 µM (active). The Potency entry in experiment [5] and in experiment [3] was “inactive” throughout.

As for `COC(=O)c1cc(Cl)ccc1OC`, the Potency result in experiment [1] and in experiment [3] was “inactive” each time. Further, in experiment [5], the Potency is 2.88 µM (active).

As to `CC[C@@]1(O)C(=O)OCc2c1cc1n(c2=O)Cc2c-1nc1ccccc1c2/C=N/OC(C)(C)C`, the Potency entry in experiment [1], in experiment [5] and in experiment [3] was “inactive” throughout.

Consider `O=C1C=CC(=O)N1`, for which the Potency entry in experiment [2], in experiment [3] and in experiment [4] was “inactive” each time. For the same compound, the Potency in experiment [5] is 32.6 µM (active).

Consider `CCOc1nc2cccc(C(=O)OC(C)OC(=O)OC3CCCCC3)c2n1Cc1ccc(-c2ccccc2-c2nn[nH]n2)cc1` (stereo not drawn), for which the Potency in experiment [2] was 10 µM (active). In addition, the Potency result in experiment [5] and in experiment [3] was “inactive” throughout.

For the compound `Nc1ccccc1O`, the Potency is 27.9 µM (active) in experiment [2], 15.7 µM (active) in experiment [5] and 31.3 µM (active) in experiment [4]. Further, the Potency result in experiment [3] was “inactive”.

For the compound `NNc1nc(-c2ccccc2)cs1`, the Potency in experiment [2] is 9.19 µM (active); in experiment [5] it was 0.651 µM (active); in experiment [4] it was 5.8 µM (active). Also, the Potency result in experiment [3] is “inactive”.

For the compound `Cc1[nH]nc2c1N=C(c1ccccc1Cl)c1cc([N+](=O)[O-])ccc1N2`, the Potency in experiment [2] is 15.9 µM (active); in experiment [5] it was 63.3 µM (active); in experiment [3], 8.71 µM (active); in experiment [4] it was 3.99 µM (active).

Turning to `CN1CCC(Nc2ncc3ncnc(Nc4ccc(F)c(Cl)c4)c3n2)CC1`, the Potency entry in experiment [2], in experiment [5], in experiment [3] and in experiment [4] was “inactive” each time.

Turning to `CCCCCOC(=O)CCCC`, the Potency entry in experiment [2], in experiment [5], in experiment [3] and in experiment [4] was “inactive” throughout.

As for `Oc1ccc2cc(SSc3ccc4cc(O)ccc4c3)ccc2c1`, the Potency in experiment [2] is 71.1 µM (active) and 39.9 µM (active); in experiment [5], 63.4 µM (active) and 63.3 µM (active); in experiment [4], 14.2 µM (active) and 31.7 µM (active). Also, in experiment [3], the Potency result is “inactive”.

As to `COc1ccc(CN2CCN(C(c3ccc(F)cc3)c3ccc(F)cc3)CC2)c(OC)c1OC`, the Potency in experiment [2] was 11 µM (active); in experiment [3], 0.674 µM (active). Further, the Potency entry in experiment [5] is “inactive”.

Consider `CCc1cc(SCc2sc(-c3ccc(C(F)(F)F)cc3)nc2CN2CCN(c3ccc(OC)cc3)CC2)ccc1OCC(=O)O`, for which the figures for the Potency in experiment [2], in experiment [3] and in experiment [4] were 20 µM (active), 4.36 µM (active) and 11.2 µM (active), respectively. For the same compound, the Potency entry in experiment [5] is “inactive”.
